From PubChem BioAssay AID492993 (Johns Hopkins Ion Channel Center, 2010) come the findings set out here.

Screen size: about 4,900 compounds; about 200 (4.1%) were called active.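 How the source made its calls: active means thallium signal drop more than 5 SD beyond the mean of the no-compound control wells, seen in both duplicate plates; inactive means the rest.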 A selection follows.

As usually defined, the inhibition is the relative decrease from the control value, in per cent.

For this experiment, the target named is Inward rectifier potassium channel 2 (Mus musculus) (UniProt P35561). Kind of experiment: off-target Kir2.1 potassium flux block – cell-based, HEK293, thallium flux, selectivity assay for KCNK9 modulator project, confirmation (AID 492993).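 On inhibition: signal is fluorescence rise after thallium addition divided by baseline fluorescence; plate controls were assay buffer only for no effect and full block by chlorpromazine control for full effect.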 Particulars: Kir2.1 cells, FluxOR thallium flux fluorescence, at 10 µM; hits give high values.
Inward rectifier potassium channel 2 (Mus musculus), sequence (P35561 whole entry, looked up): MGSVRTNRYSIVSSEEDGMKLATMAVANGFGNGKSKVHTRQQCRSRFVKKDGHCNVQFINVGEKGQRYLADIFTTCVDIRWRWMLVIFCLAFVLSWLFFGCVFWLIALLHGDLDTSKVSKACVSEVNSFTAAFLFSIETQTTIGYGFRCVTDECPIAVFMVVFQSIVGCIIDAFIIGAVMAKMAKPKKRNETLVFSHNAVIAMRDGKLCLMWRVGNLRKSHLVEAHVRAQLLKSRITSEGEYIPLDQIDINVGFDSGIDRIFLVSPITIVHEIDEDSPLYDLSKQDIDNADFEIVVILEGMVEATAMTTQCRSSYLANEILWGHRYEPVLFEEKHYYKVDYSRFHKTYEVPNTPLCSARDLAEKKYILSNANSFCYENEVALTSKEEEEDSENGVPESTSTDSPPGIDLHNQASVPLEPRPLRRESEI
Take `O=C(N/N=C/c1ccccn1)c1cccc(NC(=O)c2ccc(Cl)cc2)c1`: the inhibition result was “inactive”.
For `Cc1ccc(NC2CCCN(C(=O)CCC3(C)CC3)C2)cc1C` (centres undefined), the inhibition result was “inactive”.
Consider `COc1ccc(/C=C2\CCc3ccccc3C2=O)c(OC)c1OC`, for which the inhibition entry was “inactive”.
In the case of `CCCN1C(=O)C(Cc2nc3ccccc3c(=O)n2-c2ccccc2)c2cc(C)ccc21` (centres undefined), the inhibition result is “inactive”.
Consider `O=S(=O)(c1ccc(F)cc1)N1CCN(Cc2ccccc2C(F)(F)F)CC1`, for which the inhibition result is “inactive”.
Regarding `Cc1cc(OC(C)C(=O)Nc2ccc(S(=O)(=O)Nc3onc(C)c3C)cc2)cc(C)c1Cl` (centres undefined), the inhibition entry was “inactive”.
In the case of `CC1=C/C(=N\OS(=O)(=O)c2ccccc2)C=CC1=O`, the inhibition entry is “inactive”.
Consider `O=C(/C=C/NNC(=O)c1cccc(Br)c1)c1ccccc1`, for which the inhibition result was “inactive”.
The result for `CC(C)(C)C1CCC(C(=O)NCC(c2cccs2)N2CCOCC2)CC1` (centres undefined) reads “inactive”; that for `CC1(C)CC(N2CCN(C(c3ccccc3)c3ccccc3)CC2)=CC(=[N+]2CCCCC2)C1`, 65% (active).
The result for `COC(=O)C1=C(Nc2ccc(C)cc2)C=C(C)C(C(=O)OC)C1c1ccc(F)cc1` (centres undefined) reads “inactive”; that for `Cc1ccc(OCc2cc(C(=O)N(C)CCc3ccccc3)no2)cc1C`, “inactive”; that for `CCC(C)(C)n1nnnc1C(c1cccs1)N1CCN(c2nc3ccccc3s2)CC1` (centres undefined), “inactive”.
In the case of `COC(=O)Cn1cnc2scc(-c3ccc(C)c(C)c3)c2c1=O`, the inhibition entry is “inactive”.
Consider `O=C(NCCCc1ccccc1)c1cc(COc2c(F)cccc2F)on1`, for which the inhibition entry was “inactive”.
`Cc1ccc(C(=O)c2c(NC(=O)c3ccccc3)sc(C)c2C)cc1`: the inhibition result was “inactive”.
For `CC(C)(C)SCCSC1=CC(=O)CC(c2ccccc2)C1` (centres undefined), the inhibition entry was “inactive”.
With `c1ccc(C(c2ccccc2)N2CCN(Cc3nnnn3C3CCCCC3)CC2)cc1`, the inhibition entry is “inactive”.
Consider `Cc1ncoc1C(=O)N1CCCC(C(=O)c2ccc3c4c(cccc24)CC3)C1` (centres undefined), for which the inhibition result is “inactive”.
For the molecule `COc1cccc(-c2cnc(OC(C)(C)C)nc2OC(C)(C)C)c1`, the inhibition result is “inactive”.
With `COc1ccc(C(CCN(Cc2ccc(OC)c(OC)c2)C(=O)CCl)c2ccccc2)cc1` (centres undefined), the inhibition entry is “inactive”.
`O=C(Nc1ccccc1[N+](=O)[O-])C1C(c2ccccc2)=C1c1ccccc1`: the inhibition entry is “inactive”.
Take `COc1ccc(Nc2ncnc3sc(-c4ccccc4)cc23)c(OC)c1`: the inhibition result is “inactive”.
As to `Brc1ccc(C2CC(c3ccccc3)=Nc3ccccc3N2)cc1` (centres undefined), the inhibition entry was “inactive”.
For the molecule `CC1(C)CC(=O)CC2(C1)NCC(c1ccccc1Cl)c1c2[nH]c2ccccc12` (centres undefined), the inhibition result was “inactive”.
With `O=C(CNCCC1=CCCCC1)Nc1ccccc1N1CCCCCC1`, the inhibition was 34.5% (active).
The value for `C=CCc1cc(S(=O)(=O)c2ccc(O)c(CC=C)c2)ccc1O` was “inactive”; that for `CCc1ccccc1NC(=O)/C(=C/c1ccccc1)c1ccccc1` was “inactive”.
The result for `COC(=O)c1sc(-c2ccc(C(C)(C)C)cc2)cc1NC(=O)/C=C/C(=O)O` reads “inactive”; that for `COc1ccc(-c2noc(CSc3ccc(C)cc3)n2)cc1`, “inactive”.
Turning to `Cc1cccc(NC(=O)CN2CCCN(S(=O)(=O)c3ccc(Br)s3)CC2)c1`, the inhibition result is “inactive”.
The result for `O=C(C[C@H]1C(=O)N(c2ccc(F)c(F)c2)C[C@@H]1Cc1ccccc1)Nc1ccccc1` reads “inactive”; that for `CCCSc1nc(NCc2ccco2)c2c3c(sc2n1)COC(C)(CC)C3` (centres undefined), “inactive”; that for `Cc1nc(N2CCN(c3ccccn3)CC2)c2c(C)c(C(=O)Nc3ccc(F)c(Cl)c3)sc2n1`, “inactive”.
`CCN(CC)C(=O)CC1(c2ccccc2OC)CCOC(C(C)C)C1` (centres undefined): the inhibition result was “inactive”.
Regarding `COCCN(C(=S)Nc1cccc(Cl)c1C)C(C)c1ccco1` (centres undefined), the inhibition entry was “inactive”.
In the case of `CCOc1ccc(CN(Cc2ccco2)C(c2cccs2)c2nnnn2C(C)(C)C)cc1` (centres undefined), the inhibition result was “inactive”.
Turning to `O=[N+]([O-])/C=C/c1ccc2c(ccn2Cc2ccccc2)c1`, the inhibition is 41.5% (active).
Regarding `O=[N+]([O-])c1ccc(N2CCN(CC(O)COc3ccccc3)CC2)cc1` (centres undefined), the inhibition entry was “inactive”.
In the case of `COc1cccc(OC)c1C(=O)Nc1sc2c(c1C(N)=O)CCCC2`, the inhibition result is “inactive”.
`CCC(c1nnnn1Cc1ccco1)N(CCc1ccccc1)Cc1cc2cccc(C)c2[nH]c1=O` (centres undefined): the inhibition entry was “inactive”.
With `O=C(NCc1ccco1)c1ccc(NS(=O)(=O)c2cccc([N+](=O)[O-])c2)cc1`, the inhibition entry was “inactive”.
`Cc1c(C(=O)Nc2ccccn2)oc2ccc(Br)cc12`: the inhibition result was “inactive”.
As to `Cc1ccc(NC(=O)c2cc([N+](=O)[O-])ccc2Cl)c(O)c1`, the inhibition result is “inactive”.
Turning to `CN(C)S(=O)(=O)N1CCC(Oc2cccc(C(=O)NCCCC3CCCC3)c2)CC1`, the inhibition entry is “inactive”.
`CCOc1ccc(C2c3[nH]c4ccccc4c3CCN2Cc2cccn2-c2ncccn2)cc1` (centres undefined): the inhibition entry was “inactive”.
With `CCCCCn1c(=O)c(C(=O)OCC)c(Cl)c2ccccc21`, the inhibition entry was “inactive”.
For `CCCCN(Cc1ccccc1)C(=O)C1CCN(Cc2sccc2C)CC1`, the inhibition entry was “inactive”.
For `O=C1CC(c2ccccc2)=NN1c1ccc([N+](=O)[O-])cc1`, the inhibition result is “inactive”.
Regarding `Cc1ccc(C(=O)/C=C/c2c(C)nn(-c3ccccc3)c2Cl)cc1`, the inhibition entry was “inactive”.
Regarding `O=c1cc(CN2CCN(c3cccc(Cl)c3)CC2)c2cc3c(cc2o1)CCCC3`, the inhibition entry was “inactive”.
The result for `COc1ccc([N+](=O)[O-])cc1-c1nc2ccccc2nc1-c1ccccc1` reads “inactive”; that for `Cc1ccc(N2CCN(S(=O)(=O)c3ccc(F)cc3)CC2)c(C)c1`, “inactive”.
Turning to `O=C(NCc1ccccc1)C1=C[C@@H](C2CCCCC2)C[C@@H](OCc2ccc(CO)cc2)O1`, the inhibition entry is “inactive”.
As for `O=C(COC(=O)/C(=C/c1cccs1)c1cccs1)NCc1ccccc1Cl`, the inhibition entry is “inactive”.
In the case of `O=C(CSCc1ccc(Br)cc1)Nc1ccc(S(=O)(=O)N2CCCCCC2)cc1`, the inhibition result is “inactive”.
Regarding `COc1ccc(OC)c(C(=O)c2coc3ccc(OC)cc23)c1`, the inhibition entry was “inactive”.
The result for `C/C(=N\NC(=S)Nc1ccc(C)cc1)c1cc2ccccc2o1` reads “inactive”; that for `COc1cc(Cl)c(C)cc1NC(=O)CSc1nnc(-c2ccco2)n1CC(C)C`, “inactive”; that for `Cc1cc2ccccn2c1C(=O)c1cccc(F)c1`, “inactive”.
With `CCOC(=O)c1c(NC(=O)CSc2cn(CC)c3ccccc23)sc2c1CCC2`, the inhibition entry is “inactive”.
The value for `Cc1ccc(CN(N=Nc2nonc2N)c2nonc2N)c(C)c1` was “inactive”; that for `CC(C)C(=O)Nc1cccc(NC(=S)NC(=O)C(c2ccccc2)c2ccccc2)c1` was “inactive”; that for `COc1cccc2cc(C(C)N(CCCN3CCOCC3)C(=O)Nc3ccc(Cl)cc3)oc12` (centres undefined) was “inactive”.
